Reference: PubChem BioAssay (NCI)
The panel holds about 79,000 compounds, 15% with a hit somewhere; the sample as a whole holds those more often. The source made the active and inactive calls. Cut-off read from the data, not from the text of the source: active = growth inhibition above about 70%; inactive = the rest.

Experiments:
[1] = NCI Yeast Anticancer Drug Screen. Data for the rad52 strain (AID 147);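 note: 0% = growth of vehicle-treated control cultures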; settings: S. cerevisiae rad52 mutant growth inhibition, hits give high values
Procedure, shortened: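 Screen used a yeast mutant impaired in DNA repair. After compound exposure, growth was measured. Values reflect inhibition compared with vehicle-treated cells.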

[2] = NCI Yeast Anticancer Drug Screen. Data for the wt1 strain (AID 149);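 note: 0% = growth of vehicle-treated wt1 cultures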; settings: S. cerevisiae wt1 strain (SPY 50644) growth inhibition, hits give high values
Procedure, shortened: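 Yeast wt1 strain exposed to compounds; growth inhibition measured relative to vehicle-treated controls.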

[3] = NCI Yeast Anticancer Drug Screen. Data for the rad50EPP+ strain (AID 151);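 note: 0% = growth of vehicle-treated control cultures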; settings: S. cerevisiae rad50 mutant strain, hits give high values
Procedure, shortened: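 Exposing the rad50EPP+ strain to each compound, growth was compared with vehicle-only cultures to give inhibition.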

[4] = NCI Yeast Anticancer Drug Screen. Data for the mgt1 strain (AID 153); settings: S. cerevisiae mgt1 mutant growth inhibition, hits give high values
Procedure, shortened: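 Genetically defined yeast (mgt1) treated with compound; inhibition of growth expressed against vehicle-treated controls.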

[5] = NCI Yeast Anticancer Drug Screen. Data for the rad50 strain (AID 155);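 note: 0% = growth of vehicle-only cultures of the same strain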; settings: S. cerevisiae rad50 strain growth inhibition, hits give high values
Procedure, shortened: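 Yeast carrying a defined DNA repair defect were exposed to test compounds, and growth was compared with vehicle-treated controls to give percent inhibition.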

[6] = NCI Yeast Anticancer Drug Screen. Data for the mec2-1 strain (AID 157); settings: S. cerevisiae mec2-1 strain, hits give high values
Procedure, shortened: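 Readout is yeast growth inhibition, normalised to vehicle-treated controls, in the mec2-1 strain exposed to compound.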

[7] = NCI Yeast Anticancer Drug Screen. Data for the rad14 strain (AID 159);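 note: 0% = growth of vehicle-treated control cultures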; settings: S. cerevisiae rad14 strain growth inhibition, hits give high values
Procedure, shortened: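 Yeast cells carrying a defined DNA-repair defect were exposed to compounds, and growth inhibition was calculated relative to vehicle-treated control cultures.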

[8] = NCI Yeast Anticancer Drug Screen. Data for the sgs1 mgt1 strain (AID 161);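 note: 0% = growth of cultures given vehicle only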; settings: S. cerevisiae sgs1 mgt1 strain, hits give high values
Procedure, shortened: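 Yeast cells carrying a defined DNA-repair defect were exposed to test compounds. Growth inhibition was measured relative to vehicle-treated controls.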

[9] = NCI Yeast Anticancer Drug Screen. Data for the CLN2oe strain (AID 163);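 note: 0% = growth of vehicle-only control cultures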; settings: S. cerevisiae CLN2oe strain, hits give high values
Procedure, shortened: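 Values reflect how much compound exposure reduced yeast growth, referenced to vehicle-exposed cells. Assay organism is a strain with a defined genetic change affecting cell-cycle control.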

[10] = NCI Yeast Anticancer Drug Screen. Data for the cln2 rad14 strain (AID 165);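 note: 0% = growth equal to vehicle treated cultures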; settings: S. cerevisiae cln2 rad14 strain, hits give high values
Procedure, shortened: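 Relative to vehicle controls, growth inhibition of compound-treated cln2 rad14 yeast was recorded.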

[11] = NCI Yeast Anticancer Drug Screen. Data for the bub3 strain (AID 167); settings: S. cerevisiae bub3 mutant strain, hits give high values
Procedure, shortened: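 Compounds were applied to a genetically altered yeast strain carrying a cell-cycle control defect. Growth inhibition was scored against vehicle-treated controls.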

[12] = NCI Yeast Anticancer Drug Screen. Data for the wt2 strain (AID 169);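 note: 0% = growth of vehicle-treated yeast cultures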; settings: S. cerevisiae wt2 strain growth inhibition, hits give high values
Procedure, shortened: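 Values express reduction in yeast growth under compound treatment, referenced to vehicle-treated cells.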

[13] = NCI Yeast Anticancer Drug Screen. Data for the mlh1 strain (AID 171);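 note: 0% = growth of vehicle-treated control cultures of the same strain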; settings: S. cerevisiae mlh1 strain growth inhibition, hits give high values
Procedure, shortened: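 Steps: expose the defined-mutant yeast strain to compound; expose a parallel culture to vehicle; measure growth; express compound effect as inhibition relative to the vehicle culture.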

[14] = NCI Yeast Anticancer Drug Screen. Data for the sgs1 strain (AID 173);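 note: 0% = growth of vehicle-only control cultures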; settings: S. cerevisiae sgs1 mutant, hits give high values
Procedure, shortened: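 Treat defined-mutant yeast with compound; measure growth; calculate inhibition relative to vehicle-treated cells.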

[15] = NCI Yeast Anticancer Drug Screen. Data for the mlh1 rad18 strain (AID 175); settings: S. cerevisiae mlh1 rad18 strain growth inhibition, hits give high values
Procedure, shortened: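 Test agents were incubated with a yeast strain of defined genotype (DNA damage repair defect). Inhibition of growth was derived by comparison with vehicle-exposed cultures.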

[16] = NCI Yeast Anticancer Drug Screen. Data for the rad18 strain (AID 177); settings: S. cerevisiae rad18 mutant growth inhibition, hits give high values
Procedure, shortened: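 A genetically defined yeast mutant impaired in DNA damage repair was treated with test compounds, then its growth was measured against cultures receiving vehicle alone.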

[17] = at 5.0 µM (retest, dose inferred, filed as 0.5)
[18] = at 50.0 µM (retest, dose inferred, filed as 5.0)

Measured: growth inhibition

C/C(=N\Nc1ccc([N+](=O)[O-])cc1[N+](=O)[O-])c1sc(-n2nc(-c3ccccc3)cc2-c2ccccc2)nc1C
inactive: [1]; at 1.2 µM -1% | [1]; at 3.7 µM 13% | [1]; at 11.0 µM 7% | [1]; at 33.0 µM 0% | [1]; at 100.0 µM 26% | [2]; at 1.2 µM -21% | [2]; at 3.7 µM -4% | [2]; at 11.0 µM -13% | [2]; at 33.0 µM -1% | [2]; at 100.0 µM -4% | [3]; at 1.2 µM 7% | [3]; at 3.7 µM 22% | [3]; at 11.0 µM 27% | [3]; at 33.0 µM 50% | [3]; at 100.0 µM 59% | [4]; at 1.2 µM 18% | [4]; at 3.7 µM 6% | [4]; at 11.0 µM 6% | [4]; at 33.0 µM 32% | [4]; at 100.0 µM 60% | [5]; at 1.2 µM -1% | [5]; at 3.7 µM 0% | [5]; [17] 25% | [5]; at 11.0 µM -15% | [5]; at 33.0 µM 4% | [5]; [18] 62% | [5]; at 100.0 µM 10% | [6]; at 1.2 µM 11% | [6]; at 3.7 µM 16% | [6]; [17] 0% | [6]; at 11.0 µM 15% | [6]; at 33.0 µM 22% | [6]; [18] 16% | [6]; at 50.0 µM 66% | [6]; at 100.0 µM 34% | [7]; at 1.2 µM -7% | [7]; at 3.7 µM -13% | [7]; at 11.0 µM -15% | [7]; at 33.0 µM -9% | [7]; at 100.0 µM -6% | [8]; [17] 11% | [8]; [18] 57% | [9]; at 1.2 µM 8% | [9]; at 3.7 µM 12% | [9]; at 11.0 µM 9% | [9]; at 33.0 µM 18% | [9]; at 100.0 µM 26% | [10]; [17] 29% | [10]; [18] 34% | [10]; at 50.0 µM 61.6% | [11]; at 1.2 µM 15% | [11]; at 3.7 µM 25% | [11]; [17] 31% | [11]; at 11.0 µM 46% | [11]; at 33.0 µM 42% | [11]; at 100.0 µM 62% | [12]; at 1.2 µM -21% | [12]; at 3.7 µM -22% | [12]; at 11.0 µM -25% | [12]; at 33.0 µM -11% | [12]; at 100.0 µM 68% | [13]; at 1.2 µM 1% | [13]; at 3.7 µM -15% | [13]; at 11.0 µM -16% | [13]; at 33.0 µM 5% | [13]; at 100.0 µM 25% | [14]; at 1.2 µM 0% | [14]; at 3.7 µM 6% | [14]; at 11.0 µM 13% | [14]; at 33.0 µM 11% | [14]; at 100.0 µM 25% | [15]; [17] 24% | [15]; [18] 60% | [16]; at 1.2 µM -9% | [16]; at 3.7 µM 11% | [16]; at 11.0 µM 14% | [16]; at 33.0 µM 24% | [16]; at 100.0 µM 36%
active: [5]; at 50.0 µM 80% | [8]; at 50.0 µM 75.3% | [11]; [18] 74% | [11]; at 50.0 µM 79% | [15]; at 50.0 µM 79.3%

OC(CCNCc1ccccc1)c1ccc2ccccc2c1 (stereo unspecified)
inactive: [1]; at 1.2 µM 15% | [1]; at 3.7 µM 42% | [1]; at 11.0 µM 69% | [2]; at 1.2 µM 2% | [2]; at 3.7 µM 33% | [2]; at 11.0 µM 41% | [2]; at 33.0 µM 60% | [3]; at 1.2 µM -5% | [3]; at 3.7 µM -12% | [3]; at 11.0 µM 13% | [3]; at 33.0 µM 27% | [3]; at 100.0 µM 21% | [4]; at 1.2 µM 14% | [4]; at 3.7 µM 34% | [4]; at 11.0 µM 63% | [5]; at 1.2 µM 15% | [5]; at 3.7 µM 44% | [5]; [17] 22% | [6]; at 1.2 µM -1% | [6]; at 3.7 µM 10% | [6]; [17] 15% | [6]; at 11.0 µM 22% | [6]; at 33.0 µM 47% | [6]; at 50.0 µM 37.9% | [6]; at 100.0 µM 58% | [7]; at 1.2 µM 32% | [7]; at 3.7 µM 56% | [8]; [17] 9% | [9]; at 1.2 µM 19% | [9]; at 3.7 µM 53% | [9]; at 11.0 µM 68% | [10]; [17] 29% | [11]; at 1.2 µM 29% | [11]; at 3.7 µM 45% | [11]; [17] 37% | [11]; at 11.0 µM 68% | [12]; at 1.2 µM 24% | [12]; at 3.7 µM 65% | [13]; at 1.2 µM -4% | [13]; at 3.7 µM 31% | [13]; at 11.0 µM 45% | [14]; at 1.2 µM 18% | [14]; at 3.7 µM 20% | [15]; [17] 51% | [15]; at 50.0 µM 65.7% | [16]; at 1.2 µM -1% | [16]; at 3.7 µM 31% | [16]; at 11.0 µM 45%
active: [1]; at 33.0 µM 87% | [1]; at 100.0 µM 90% | [2]; at 100.0 µM 72% | [4]; at 33.0 µM 84% | [4]; at 100.0 µM 96% | [5]; at 11.0 µM 72% | [5]; at 33.0 µM 92% | [5]; [18] 88% | [5]; at 50.0 µM 75.5% | [5]; at 100.0 µM 94% | [6]; [18] 76% | [7]; at 11.0 µM 85% | [7]; at 33.0 µM 96% | [7]; at 100.0 µM 99% | [8]; [18] 93% | [8]; at 50.0 µM 80.7% | [9]; at 33.0 µM 80% | [9]; at 100.0 µM 93% | [10]; [18] 80% | [10]; at 50.0 µM 75.2% | [11]; at 33.0 µM 91% | [11]; [18] 91% | [11]; at 50.0 µM 72% | [11]; at 100.0 µM 96% | [12]; at 11.0 µM 83% | [12]; at 33.0 µM 95% | [12]; at 100.0 µM 96% | [13]; at 33.0 µM 80% | [13]; at 100.0 µM 95% | [14]; at 11.0 µM 70% | [14]; at 33.0 µM 92% | [14]; at 100.0 µM 95% | [15]; [18] 96% | [16]; at 33.0 µM 70% | [16]; at 100.0 µM 87%
